# In the supplement of paper PMC11732987, “Enantioselective OTUD7B fragment discovery through chemoproteomics screening and high-throughput optimisation” (Communications Chemistry, 2025):
# Unmarked numbers belong to inactive results.
# Key:
# Assay in all cases: log2 ratio of Biotin-Ahx-Ub-VS probe labelling (fragment/DMSO); higher = less target engagement (more negative = stronger competition), active = hit call of the paper (q ≤ 0.05, log2 ratio ≤ -1)
# Settings in all cases: compound concentration: 200 uM; treatment time: 3 h
# [1] = biological target: T1, USP19 (UniProt O94966)
# T1 sequence (whole entry): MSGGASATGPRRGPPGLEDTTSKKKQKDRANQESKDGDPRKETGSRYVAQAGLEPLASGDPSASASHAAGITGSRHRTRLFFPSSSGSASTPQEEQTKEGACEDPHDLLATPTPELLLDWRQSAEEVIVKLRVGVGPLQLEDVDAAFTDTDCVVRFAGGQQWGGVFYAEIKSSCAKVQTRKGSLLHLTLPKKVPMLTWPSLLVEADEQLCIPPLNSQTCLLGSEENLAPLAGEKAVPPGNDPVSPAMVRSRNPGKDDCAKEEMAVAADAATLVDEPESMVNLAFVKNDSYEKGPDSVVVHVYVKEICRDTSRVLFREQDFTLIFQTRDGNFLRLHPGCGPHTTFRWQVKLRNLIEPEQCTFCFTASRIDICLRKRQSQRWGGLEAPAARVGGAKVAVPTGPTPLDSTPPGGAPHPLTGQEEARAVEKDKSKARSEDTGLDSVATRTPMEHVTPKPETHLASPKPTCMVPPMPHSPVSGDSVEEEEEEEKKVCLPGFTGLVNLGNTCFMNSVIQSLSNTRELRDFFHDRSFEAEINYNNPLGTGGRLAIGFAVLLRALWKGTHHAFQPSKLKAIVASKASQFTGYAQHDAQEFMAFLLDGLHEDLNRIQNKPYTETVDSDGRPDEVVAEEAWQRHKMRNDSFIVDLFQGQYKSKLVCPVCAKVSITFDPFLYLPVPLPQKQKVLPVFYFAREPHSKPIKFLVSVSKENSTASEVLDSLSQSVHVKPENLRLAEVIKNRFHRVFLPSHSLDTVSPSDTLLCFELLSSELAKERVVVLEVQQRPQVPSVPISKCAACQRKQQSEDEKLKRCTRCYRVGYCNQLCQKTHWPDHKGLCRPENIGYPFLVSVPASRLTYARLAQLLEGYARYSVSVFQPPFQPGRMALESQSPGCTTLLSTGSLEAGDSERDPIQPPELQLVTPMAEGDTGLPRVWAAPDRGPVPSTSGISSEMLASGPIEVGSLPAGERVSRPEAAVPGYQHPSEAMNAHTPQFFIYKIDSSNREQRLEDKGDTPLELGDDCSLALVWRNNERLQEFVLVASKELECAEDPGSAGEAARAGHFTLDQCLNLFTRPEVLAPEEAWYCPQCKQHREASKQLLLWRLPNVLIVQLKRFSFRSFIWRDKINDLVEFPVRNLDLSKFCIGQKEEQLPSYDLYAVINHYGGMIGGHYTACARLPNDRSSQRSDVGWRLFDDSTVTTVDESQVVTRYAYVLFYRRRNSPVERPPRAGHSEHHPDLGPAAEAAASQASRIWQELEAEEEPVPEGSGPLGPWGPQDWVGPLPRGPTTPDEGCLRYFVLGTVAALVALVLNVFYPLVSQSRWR
# Outline: (§1)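 HEK293T lysate, 495 µg per sample in Tris/CHAPS/IGEPAL buffer with protease inhibitors, was treated in triplicate with fragment at 200 µM or vehicle for 3 h and then with Biotin-Ahx-Ub-VS at 0.5 µM final for 1 h. Labelled DUBs were NeutrAvidin-enriched, digested with LysC and trypsin, and run by diaPASEF LC-MS/MS. Spectronaut label-free quantities were global-median-normalised, and values are average log2 fragment/vehicle ratios by unpaired t-test on proteins with ≥2 unique peptides.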
# [2] = biological target: T2, USP22 (UniProt Q9UPT9)
# T2 sequence (whole entry): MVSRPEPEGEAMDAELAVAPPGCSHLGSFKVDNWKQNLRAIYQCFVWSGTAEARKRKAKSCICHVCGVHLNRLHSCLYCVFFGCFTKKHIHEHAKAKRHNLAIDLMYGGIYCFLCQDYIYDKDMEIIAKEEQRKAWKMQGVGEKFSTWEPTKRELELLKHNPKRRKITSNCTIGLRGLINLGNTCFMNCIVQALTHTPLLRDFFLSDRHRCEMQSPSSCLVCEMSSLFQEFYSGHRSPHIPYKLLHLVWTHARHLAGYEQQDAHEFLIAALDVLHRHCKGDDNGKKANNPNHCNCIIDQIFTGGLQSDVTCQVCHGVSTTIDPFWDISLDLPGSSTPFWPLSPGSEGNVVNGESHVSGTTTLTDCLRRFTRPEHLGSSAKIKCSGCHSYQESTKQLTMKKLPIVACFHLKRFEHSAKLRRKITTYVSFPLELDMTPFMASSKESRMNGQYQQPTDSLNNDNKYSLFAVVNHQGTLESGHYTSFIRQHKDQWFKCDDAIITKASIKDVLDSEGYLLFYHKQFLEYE
# Outline: as §1
# [3] = biological target: USP24 (UniProt Q9UPU5)
# Sequence of USP24 (Q9UPU5 whole entry): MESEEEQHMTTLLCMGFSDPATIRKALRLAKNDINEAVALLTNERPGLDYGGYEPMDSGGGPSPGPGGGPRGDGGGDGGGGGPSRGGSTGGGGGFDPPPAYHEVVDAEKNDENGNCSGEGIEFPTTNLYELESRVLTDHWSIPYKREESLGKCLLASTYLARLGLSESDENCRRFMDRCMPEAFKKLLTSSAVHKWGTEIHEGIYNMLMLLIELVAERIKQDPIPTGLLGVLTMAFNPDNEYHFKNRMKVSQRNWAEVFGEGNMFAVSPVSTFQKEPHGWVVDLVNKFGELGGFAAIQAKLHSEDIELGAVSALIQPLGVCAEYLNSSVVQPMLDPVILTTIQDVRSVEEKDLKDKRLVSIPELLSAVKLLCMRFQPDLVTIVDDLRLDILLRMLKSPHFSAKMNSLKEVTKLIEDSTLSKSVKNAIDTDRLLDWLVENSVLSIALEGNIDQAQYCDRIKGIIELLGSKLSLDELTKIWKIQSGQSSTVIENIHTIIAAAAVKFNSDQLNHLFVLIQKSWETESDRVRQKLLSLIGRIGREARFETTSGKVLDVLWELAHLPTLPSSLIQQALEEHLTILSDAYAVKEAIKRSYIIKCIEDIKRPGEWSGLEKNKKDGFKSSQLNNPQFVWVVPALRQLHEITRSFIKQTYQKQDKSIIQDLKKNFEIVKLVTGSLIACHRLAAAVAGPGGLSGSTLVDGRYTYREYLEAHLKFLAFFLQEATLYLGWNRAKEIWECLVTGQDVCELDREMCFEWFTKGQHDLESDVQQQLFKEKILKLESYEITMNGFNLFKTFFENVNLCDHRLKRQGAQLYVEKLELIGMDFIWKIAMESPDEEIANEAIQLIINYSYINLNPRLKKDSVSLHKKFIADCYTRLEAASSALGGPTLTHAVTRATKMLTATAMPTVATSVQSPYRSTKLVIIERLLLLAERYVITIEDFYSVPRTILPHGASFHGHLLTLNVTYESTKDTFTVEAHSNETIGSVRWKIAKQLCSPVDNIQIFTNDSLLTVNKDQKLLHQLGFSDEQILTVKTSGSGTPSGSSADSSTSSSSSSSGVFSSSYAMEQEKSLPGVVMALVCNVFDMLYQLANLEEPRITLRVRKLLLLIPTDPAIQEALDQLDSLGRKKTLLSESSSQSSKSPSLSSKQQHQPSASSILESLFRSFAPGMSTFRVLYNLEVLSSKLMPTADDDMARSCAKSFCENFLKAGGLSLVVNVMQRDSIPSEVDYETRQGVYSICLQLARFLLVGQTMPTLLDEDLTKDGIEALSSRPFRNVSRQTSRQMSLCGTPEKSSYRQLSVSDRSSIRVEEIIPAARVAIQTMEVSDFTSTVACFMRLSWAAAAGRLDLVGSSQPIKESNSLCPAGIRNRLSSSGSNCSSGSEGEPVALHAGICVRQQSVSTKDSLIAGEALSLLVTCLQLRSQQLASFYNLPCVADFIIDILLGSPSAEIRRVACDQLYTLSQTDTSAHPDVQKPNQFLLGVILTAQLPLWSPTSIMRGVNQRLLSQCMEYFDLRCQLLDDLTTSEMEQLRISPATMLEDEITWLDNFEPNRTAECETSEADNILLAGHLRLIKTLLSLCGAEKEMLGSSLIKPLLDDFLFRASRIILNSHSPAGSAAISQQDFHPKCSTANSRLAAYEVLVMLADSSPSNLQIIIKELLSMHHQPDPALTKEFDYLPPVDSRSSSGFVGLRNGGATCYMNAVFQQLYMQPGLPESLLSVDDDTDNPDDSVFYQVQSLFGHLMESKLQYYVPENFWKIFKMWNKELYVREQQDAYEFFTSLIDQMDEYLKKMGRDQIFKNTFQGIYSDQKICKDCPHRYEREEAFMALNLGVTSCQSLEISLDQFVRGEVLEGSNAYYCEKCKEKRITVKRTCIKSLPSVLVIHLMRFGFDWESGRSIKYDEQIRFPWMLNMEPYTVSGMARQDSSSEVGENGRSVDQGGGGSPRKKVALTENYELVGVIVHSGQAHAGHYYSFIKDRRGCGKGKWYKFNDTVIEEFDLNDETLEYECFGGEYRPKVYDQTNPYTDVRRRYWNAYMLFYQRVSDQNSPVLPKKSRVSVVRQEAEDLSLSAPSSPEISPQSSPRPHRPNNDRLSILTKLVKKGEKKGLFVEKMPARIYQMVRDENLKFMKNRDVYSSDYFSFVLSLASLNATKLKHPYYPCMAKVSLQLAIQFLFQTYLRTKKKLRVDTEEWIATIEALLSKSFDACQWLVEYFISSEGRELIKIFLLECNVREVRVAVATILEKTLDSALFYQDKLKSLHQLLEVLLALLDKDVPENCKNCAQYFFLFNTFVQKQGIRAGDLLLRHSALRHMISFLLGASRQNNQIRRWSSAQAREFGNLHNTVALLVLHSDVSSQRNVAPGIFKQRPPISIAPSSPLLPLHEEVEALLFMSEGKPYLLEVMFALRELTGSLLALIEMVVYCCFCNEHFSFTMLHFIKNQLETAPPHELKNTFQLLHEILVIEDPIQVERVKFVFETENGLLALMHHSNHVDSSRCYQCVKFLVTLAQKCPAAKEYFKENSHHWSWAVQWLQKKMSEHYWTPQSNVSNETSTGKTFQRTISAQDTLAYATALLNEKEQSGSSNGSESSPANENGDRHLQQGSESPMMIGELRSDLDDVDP
# Outline: as §1
# [4] = biological target: T3, USP25 (UniProt Q9UHP3)
# T3 sequence (whole entry): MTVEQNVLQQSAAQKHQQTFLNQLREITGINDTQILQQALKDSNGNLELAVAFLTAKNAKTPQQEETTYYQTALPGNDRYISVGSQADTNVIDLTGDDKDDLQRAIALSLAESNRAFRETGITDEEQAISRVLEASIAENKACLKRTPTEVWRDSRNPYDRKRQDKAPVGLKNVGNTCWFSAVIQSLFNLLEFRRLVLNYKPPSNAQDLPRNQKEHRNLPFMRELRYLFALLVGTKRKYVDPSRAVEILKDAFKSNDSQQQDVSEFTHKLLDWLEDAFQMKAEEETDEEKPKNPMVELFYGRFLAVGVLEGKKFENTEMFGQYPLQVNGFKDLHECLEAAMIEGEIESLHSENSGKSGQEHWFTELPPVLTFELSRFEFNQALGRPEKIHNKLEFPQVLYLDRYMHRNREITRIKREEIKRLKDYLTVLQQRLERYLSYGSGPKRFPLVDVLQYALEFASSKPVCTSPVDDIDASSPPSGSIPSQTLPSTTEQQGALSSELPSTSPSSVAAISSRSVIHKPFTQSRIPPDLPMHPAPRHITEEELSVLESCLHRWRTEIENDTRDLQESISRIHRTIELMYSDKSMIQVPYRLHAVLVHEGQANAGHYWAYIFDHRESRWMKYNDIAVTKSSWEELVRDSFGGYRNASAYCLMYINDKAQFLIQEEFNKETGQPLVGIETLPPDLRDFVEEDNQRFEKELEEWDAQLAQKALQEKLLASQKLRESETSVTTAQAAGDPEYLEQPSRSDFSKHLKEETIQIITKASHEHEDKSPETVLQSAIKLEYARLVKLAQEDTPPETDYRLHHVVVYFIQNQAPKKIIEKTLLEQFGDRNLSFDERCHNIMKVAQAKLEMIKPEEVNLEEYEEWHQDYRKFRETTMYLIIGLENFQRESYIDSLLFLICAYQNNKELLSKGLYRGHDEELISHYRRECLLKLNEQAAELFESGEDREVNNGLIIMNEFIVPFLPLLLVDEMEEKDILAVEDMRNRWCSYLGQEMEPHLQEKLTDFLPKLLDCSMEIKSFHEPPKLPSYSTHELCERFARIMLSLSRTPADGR
# Outline: as §1
# [5] = biological target: T4, USP28 (UniProt Q96RU2)
# T4 sequence (whole entry): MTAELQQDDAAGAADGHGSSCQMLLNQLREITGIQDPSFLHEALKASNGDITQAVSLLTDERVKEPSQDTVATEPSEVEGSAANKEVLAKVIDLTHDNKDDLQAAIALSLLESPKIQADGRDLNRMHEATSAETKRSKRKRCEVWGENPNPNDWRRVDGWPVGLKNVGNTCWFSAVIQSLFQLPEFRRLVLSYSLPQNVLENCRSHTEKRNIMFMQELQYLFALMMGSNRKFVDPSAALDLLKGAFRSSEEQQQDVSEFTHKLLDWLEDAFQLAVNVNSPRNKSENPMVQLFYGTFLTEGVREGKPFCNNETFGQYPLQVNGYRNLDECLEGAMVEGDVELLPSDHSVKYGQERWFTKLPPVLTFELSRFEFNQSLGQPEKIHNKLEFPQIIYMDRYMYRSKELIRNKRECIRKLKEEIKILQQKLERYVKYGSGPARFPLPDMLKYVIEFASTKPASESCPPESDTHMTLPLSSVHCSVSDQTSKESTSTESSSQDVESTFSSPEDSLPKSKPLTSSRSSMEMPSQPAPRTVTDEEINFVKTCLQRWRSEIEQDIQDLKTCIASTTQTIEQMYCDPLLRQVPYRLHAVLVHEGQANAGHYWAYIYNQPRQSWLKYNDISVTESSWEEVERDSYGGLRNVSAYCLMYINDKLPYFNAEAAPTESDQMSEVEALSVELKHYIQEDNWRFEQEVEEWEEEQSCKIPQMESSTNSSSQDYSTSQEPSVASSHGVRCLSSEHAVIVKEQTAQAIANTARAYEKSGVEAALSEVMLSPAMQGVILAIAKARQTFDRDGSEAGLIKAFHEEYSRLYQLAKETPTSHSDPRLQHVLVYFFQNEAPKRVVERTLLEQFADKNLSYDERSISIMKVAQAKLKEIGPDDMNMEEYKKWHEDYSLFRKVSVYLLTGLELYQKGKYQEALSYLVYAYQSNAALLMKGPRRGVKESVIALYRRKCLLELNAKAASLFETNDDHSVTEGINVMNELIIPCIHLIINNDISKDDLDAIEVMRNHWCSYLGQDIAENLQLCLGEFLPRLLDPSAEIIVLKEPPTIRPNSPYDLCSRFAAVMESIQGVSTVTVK
# Outline: as §1
structure (smiles),measurement,setting,value
COc1ccc(-c2csc(NC(=O)CCl)n2)cc1,log2 ratio of Biotin-Ahx-Ub-VS probe labelling,[1],-0.674
same,log2 ratio of Biotin-Ahx-Ub-VS probe labelling,[2],-0.229
same,log2 ratio of Biotin-Ahx-Ub-VS probe labelling,[3],-1.44 (active)
same,log2 ratio of Biotin-Ahx-Ub-VS probe labelling,[4],-0.591
same,log2 ratio of Biotin-Ahx-Ub-VS probe labelling,[5],-0.741
